According to PubChem BioAssay (NCI):
Values joined by “and” are separate entries in the source; they are usually repeats but may differ in a detail not shown here. Identical values can stand only once. The panel holds about 83,000 compounds, 20% with a hit somewhere; the sample as a whole holds those more often.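 Step 1: grow cells in 96-well plates. Step 2: add test compound at a single concentration. Step 3: incubate 48 h. Step 4: record percent growth.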 A number with no mark means an inactive call. Active and inactive are the calls of the source. The calls were made as follows: active = growth percent below 10; inactive = the rest.

Tests used:
Assay in all cases: NCI-60 one-dose screen, 48 h (100 = growth as untreated, 0 = no growth, -100 = all killed)
DU-145 prostate = tested on: DU-145 prostate
K-562 leukemia = tested on: K-562 leukemia
MALME-3M melanoma = tested on: MALME-3M melanoma
MDA-MB-231 breast = tested on: MDA-MB-231 breast
RXF 393 renal = tested on: RXF 393 renal
SF-268 CNS = tested on: SF-268 CNS
SF-295 CNS = tested on: SF-295 CNS
SF-539 CNS = tested on: SF-539 CNS
UACC-257 melanoma = tested on: UACC-257 melanoma
M14 melanoma = details: 10 µM unless noted

Structure (SMILES) | growth (DU-145 prostate; 10 µM) | growth (DU-145 prostate; 100 µM) | growth (K-562 leukemia; 10 µM) | growth (K-562 leukemia; 100 µM) | growth (MALME-3M melanoma; 10 µM) | growth (MALME-3M melanoma; 100 µM) | growth (MDA-MB-231 breast; 10 µM) | growth (MDA-MB-231 breast; 100 µM) | growth (RXF 393 renal; 10 µM) | growth (RXF 393 renal; 100 µM) | growth (SF-268 CNS; 10 µM) | growth (SF-268 CNS; 100 µM) | growth (SF-295 CNS; 10 µM) | growth (SF-295 CNS; 100 µM) | growth (SF-539 CNS; 10 µM) | growth (SF-539 CNS; 100 µM) | growth (UACC-257 melanoma; 10 µM) | growth (UACC-257 melanoma; 100 µM) | growth (M14 melanoma)
S=P(N1CC1)(N1CC1)N1CC1 | 121% and 71.9% | -0.811% (active) | 109% and 53.2% | 43.4% | 98.1% and 97.8% | 82% | 100% and 103% | 101% | 120% and 86% | 14.4% | 124% and 83.6% | 36.5% | 104% and 81.7% | 14.3% | 113% and 94.6% | -8.76% (active) | 107% and 87.7% | 37.2% | 96.2% and 60.4%
COc1ccc(C(C#N)=C2C=CC(=NO)C=C2)cc1 | 72.4% |  | 46.6% |  | 103% |  | 96.3% |  | 113% |  | 80.9% |  | 106% |  | 79% |  | 58.1% |  | 79.1%
CN(CC(=O)O)c1ccc(/C=C/c2ccnc3ccccc23)cc1 | 97.7% |  | 50.5% |  | 99.2% |  | 66.8% |  | 111% |  | 90.1% |  | 92.2% |  | 90.3% |  | 86.9% |  | 90.3%
NCc1c(O)ccc2ccccc12 | 109% |  | 99.1% |  | 96.6% |  | 105% |  | 102% |  | 97.2% |  | 75.5% |  | 92.8% |  | 95.6% |  | 90.8%
Cn1ncc2cc3c(Nc4ccc(Cl)cc4)cccc3nc21 | 90% |  | 80.2% |  | 122% |  | 81.7% |  | 90.5% |  | 85.5% |  | 87.6% |  | 90.7% |  | 100% |  | 104%
CCOC(=O)[C@]1(Br)CC[C@@]1(Br)C(=O)OCC | 120% |  | 43.6% |  | 75.4% |  | 99.4% |  | 111% |  | 108% |  | 108% |  | 104% |  | 80.8% |  | 86.6%
Cc1cc(O)c2c(c1O)C(=O)C13C(=C2O)C(=O)C2C(O)C1C1C(O)C3C(=O)C3=C(O)c4c(O)cc(C)c(O)c4C(=O)C321 (stereo not drawn) | -6.49% (active) |  | 9.5% (active) |  | -2.77% (active) |  | 13.6% |  | -13.7% (active) |  | 10.6% |  | -30.2% (active) |  | -47.2% (active) |  | 8.71% (active) |  | 
COc1ccc(N)c2c1C(=O)c1ccccc1C2=O | 112% |  | 98.9% |  | 88.2% |  | 95.5% |  | 95.6% |  | 104% |  | 103% |  | 101% |  | 106% |  | 117%
Cc1c(-c2ccccc2)[nH]c2ccccc12 | 107% |  | 110% |  | 106% |  | 95.1% |  | 109% |  | 104% |  | 106% |  | 99.3% |  | 112% |  | 143%
O=C(NC(=S)Nc1ccccn1)c1ccccc1 | 96.2% |  | 143% |  | 82.6% |  | 91.6% |  | 103% |  | 104% |  | 104% |  | 88.6% |  | 110% |  | 91.9%
